From PubChem
Ins promoter up – insulin promoter activators in MIN6 cells, imaging, high-content screening, mouse beta cells; AID 1625, 2009; 190,000 compounds, 0.3% hits; z-score at 5 µM; MIN6 insulin promoter-GFP reporter; stronger effect = higher value;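 active = z-score above 3 at 5 µM with at least 500 cells counted in the well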
Autophagy HCS – autophagy modulators in MEF cells, primary screen, imaging, high-content, MEF GFP-LC3; MEF GFP-LC3 puncta imaging; test concentration mostly 10 µM; calls only at 10 µM (by protocol); 190,000 compounds, 0.98% hits;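 active = percentage of spot-positive cells more than 3 SD above its plate mean, without a fluorescence outlier flag or 80% toxicity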;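 also: spot-positive cell cutoff set from DMSO-treated cells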
INS promoter inh – inhibitors of insulin promoter-driven GFP, primary screen, imaging, TRM-6 cells (human fetal islet line), eGFP reporter, cell count. reporter expression induced with tamoxifen. inhibition, % at 2 µM. 130,000 compounds, 0.9% hits. AID 1273, 2008;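 active = inhibition above the mean plus 3 SD, with well images judged a real hit on visual review, cut at about 60% in these data, passing the limit was not always enough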
PERK inhibitor – block of dimerizer-induced PERK translation repression, primary screen, PERK inhibitor project, CHO PERK-DD cells, SEAP luminescence, HTS. Eukaryotic translation initiation factor 2-alpha kinase 3 (Homo sapiens), Q9NZJ5. CHO PERK-DD fusion, SEAP luminescence translation reporter. inhibition, % at 5.6 µM. 220,000 compounds, 0.17% hits;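 active = inhibition above the mean inhibition of all tested compounds plus 3 SD, set separately per screening campaign, cut at about 2.9% in these data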;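 also: PERK kinase domain activated by AP20187 dimerizer at 100 nM; 0% = DMSO with dimerizer and 100% = rapamycin at 8.4 µM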
eIF4E 4G PPI – eIF4E–eIF4G protein interaction inhibitors, primary screen, biochemical, uHTS, TR-FRET, eIF4GI fragment; Eukaryotic translation initiation factor 4E (Mus musculus) + Eukaryotic translation …; TR-FRET eIF4E-eIF4GI(517-606) binding, 2 h; inhibition, % at 21.7 µM; 220,000 compounds, 0.37% hits;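 active = inhibition above about 30%, limit read from the data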;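 also: 0% = full FRET control wells and 100% = background wells lacking eIF4GI fragment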
Target sequence (P63073 whole entry, looked up, the tested form may be a part): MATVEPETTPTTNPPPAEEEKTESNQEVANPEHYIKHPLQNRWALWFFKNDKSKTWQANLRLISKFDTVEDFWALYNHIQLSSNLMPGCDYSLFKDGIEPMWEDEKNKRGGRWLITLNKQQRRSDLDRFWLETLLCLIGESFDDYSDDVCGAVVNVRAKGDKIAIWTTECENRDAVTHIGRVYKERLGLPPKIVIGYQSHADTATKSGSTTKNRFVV
Target sequence (Q04637 whole entry, looked up, the tested form may be a part): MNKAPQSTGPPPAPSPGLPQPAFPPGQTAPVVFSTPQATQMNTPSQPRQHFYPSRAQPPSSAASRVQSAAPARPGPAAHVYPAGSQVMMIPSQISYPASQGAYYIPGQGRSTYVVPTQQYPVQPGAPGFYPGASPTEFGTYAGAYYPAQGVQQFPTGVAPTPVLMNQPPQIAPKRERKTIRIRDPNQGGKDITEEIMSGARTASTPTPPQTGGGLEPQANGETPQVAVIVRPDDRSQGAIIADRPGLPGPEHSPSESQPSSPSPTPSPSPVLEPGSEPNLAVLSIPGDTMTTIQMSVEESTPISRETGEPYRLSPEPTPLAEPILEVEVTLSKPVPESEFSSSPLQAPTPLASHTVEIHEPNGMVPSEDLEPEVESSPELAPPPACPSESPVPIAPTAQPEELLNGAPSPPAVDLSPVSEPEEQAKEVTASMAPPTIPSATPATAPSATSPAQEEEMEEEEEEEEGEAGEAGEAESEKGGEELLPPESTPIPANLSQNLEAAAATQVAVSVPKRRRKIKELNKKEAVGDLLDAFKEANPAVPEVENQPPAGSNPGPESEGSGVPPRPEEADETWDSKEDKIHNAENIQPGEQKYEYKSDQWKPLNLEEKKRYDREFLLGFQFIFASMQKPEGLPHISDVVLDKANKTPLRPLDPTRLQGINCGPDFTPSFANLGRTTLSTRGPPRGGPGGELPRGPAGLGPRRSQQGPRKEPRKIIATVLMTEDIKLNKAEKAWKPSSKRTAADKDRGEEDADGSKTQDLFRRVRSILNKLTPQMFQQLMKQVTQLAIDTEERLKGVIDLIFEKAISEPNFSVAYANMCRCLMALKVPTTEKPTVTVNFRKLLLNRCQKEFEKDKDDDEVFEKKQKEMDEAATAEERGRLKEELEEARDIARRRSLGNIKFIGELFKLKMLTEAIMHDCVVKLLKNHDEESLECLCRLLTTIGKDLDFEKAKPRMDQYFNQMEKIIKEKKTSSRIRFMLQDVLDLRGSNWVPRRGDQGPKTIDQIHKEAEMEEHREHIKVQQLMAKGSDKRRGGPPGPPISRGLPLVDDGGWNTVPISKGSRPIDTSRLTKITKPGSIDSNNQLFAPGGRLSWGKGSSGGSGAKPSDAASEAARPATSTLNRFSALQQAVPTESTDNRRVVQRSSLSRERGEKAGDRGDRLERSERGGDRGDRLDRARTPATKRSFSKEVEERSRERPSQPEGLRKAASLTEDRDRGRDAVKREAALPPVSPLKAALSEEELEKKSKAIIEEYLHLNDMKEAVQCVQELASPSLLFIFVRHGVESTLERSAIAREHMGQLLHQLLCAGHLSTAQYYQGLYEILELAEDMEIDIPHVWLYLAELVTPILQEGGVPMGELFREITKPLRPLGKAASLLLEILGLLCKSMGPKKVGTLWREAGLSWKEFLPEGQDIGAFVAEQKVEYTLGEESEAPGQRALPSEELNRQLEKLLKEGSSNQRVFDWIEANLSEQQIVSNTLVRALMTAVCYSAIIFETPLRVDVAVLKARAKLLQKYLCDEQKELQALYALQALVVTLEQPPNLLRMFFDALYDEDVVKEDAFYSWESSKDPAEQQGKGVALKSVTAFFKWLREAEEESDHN
An asterisk follows results filed as active; i = inactive; ? = inconclusive; / = not tested or not shown; + = active, no number; [ ] = dose if it differs, or a comment. Compounds with a hit are over-represented: about 2% of the library has one in this group of screens.

SMILES | Ins promoter up | Autophagy HCS | INS promoter inh | PERK inhibitor | eIF4E 4G PPI
CCN(CC)c1ccc(NC(=O)CCCOc2cccc(C)c2)cc1 | -0.33 | i | 30.8 | 1.1 | 34.0*
CCCC(C)c1nnc(NC(=O)C(=O)OCC)s1 (centres undefined) | 0.28 | i | 9.5 | 3.0* | 1.5
N#Cc1ccc(-c2ccc(Cl)cc2)nc1SCC(=O)c1cccc(Cl)c1 | 6.91* | + | 5.4 | 0.9 | 4.7
CCn1nnc2sc3c(c2c1=O)CCC(C)C3 (centres undefined) | 3.59* | i | 78.4* | 0.7 | -6.4
Cc1ccsc1/C=C1\SC(N)=NC1=O | 0.6 | i | / | -0.5 | -3.3
Cc1cc(C)cc(N=C2SC(CC(=O)Nc3ccccc3)C(=O)N2CCN2CCOCC2)c1 (centres undefined) | -0.72 | + | / | -0.9 | -1.6
O=C(Cc1ccc(Cl)cc1)Nc1ccc(NC(=O)c2cccs2)cc1 | 0.26 | + | -13.3 | 1.4 | 0.4
CCCCn1c(SCC(=O)O)nc2ccccc21 | 3.5* | i | 10.5 | 0.8 | 5.3
Cc1ccc(S(=O)(=O)NNc2ccccc2)c(C)c1 | / | i | 34.5 | 0.4 | -1.1
O=C(CN1CCN(CC(=O)Nc2ccccc2C(F)(F)F)CC1)Nc1ccccc1F | 0.63 | i | 84.6* | 0.9 | 6.2
C=CCOc1ccc(CNn2c(C)n[nH]c2=S)cc1OC | / | i | 4.0 | 1.0 | 0.7
COc1cc(/C=C(\C#N)C(=O)NCC2CCCO2)ccc1OC(C)C (centres undefined) | 0.09 | i | 70.3* | -0.1 | -1.7
CCc1ccc(CN2CCCC(CNS(=O)(=O)c3ccc(OC)cc3)C2)cc1 (centres undefined) | -0.56 | + | / | -0.9 | 0.0
CCO[C@@H]1OC(C(N)=O)=C[C@H](c2coc3ccccc3c2=O)[C@H]1CCCO | 0.04 | / | / | / | -4.7
CC1CCN(C(=O)CNS(=O)(=O)c2ccc(Br)s2)CC1 | 3.37* | i | 8.3 | -0.5 | -1.0
CCCC(C)c1nnc(NC(=O)C2CCCO2)s1 (centres undefined) | 0.54 | i | -293.8 | -1.1 | -5.7
Cc1[nH]nc2c1/C(=N\O)CC(C)(C)C2 | 0.99 | i | / | -1.0 | -4.7
CC(=O)Nc1ccc2nc(-c3ccco3)[nH]c2c1 | 0.2 | i | 35.7 | 0.7 | 0.1
COc1ccc(N(C(=O)Cc2cccs2)C2C=CS(=O)(=O)C2)cc1 (centres undefined) | 3.14* | i | / | 1.2 | 3.1
CC(C)CC1NC(=S)N(Cc2ccccc2)C1=O (centres undefined) | -0.31 | i | -14.8 | 0.3 | -3.6
CC(=O)Nc1ccc(N2C(C(C)=O)=NN(c3ccc(Cl)cc3)C2c2sccc2C)cc1 (centres undefined) | / | i | 47.2 | -0.3 | -1.7
CSc1ccc(/C=C(/Sc2nnc(-c3ccccc3)o2)C(=O)O)cc1 | 0.51 | i | 80.0* | 0.3 | -2.1
CCCCCc1c(O)nc(SCC(=O)O)[nH]c1=O | / | i | 37.5 | 0.8 | /
O=C(O)CCCN1C(=O)/C(=C/C=C/c2ccco2)SC1=S | 0.58 | / | / | 0.2 | 32.4*
CC(=O)C(/C=N/c1cc(-c2ccc(C)cc2)nn1-c1ccccc1)=C(\C)O | 0.91 | i | 19.4 | 0.4 | 1.7
SMILES | Ins promoter up | Autophagy HCS | INS promoter inh | PERK inhibitor | eIF4E 4G PPI
COC(=O)c1[nH]c2c(c1C)C(=O)CC(c1ccccc1)C2 (centres undefined) | -1.96 | + | -320.0 | -0.3 | 0.4
Cc1cc(C)nc(Nc2ccc(C(=O)O)cc2)n1 | -0.82 | i | 20.0 | 0.9 | 5.6
CS(=O)(=O)N(Cc1ccc(Cl)cc1)c1ccc(C(=O)N/N=C/c2cc3ccccc3nc2Cl)cc1 | -0.54 | i | / | 0.1 | -1.0
Cc1nn2c(C(F)(F)F)cc(-c3ccc(Cl)cc3)nc2c1C(=O)N1CCOCC1 | -0.16 | i | 78.6* | -1.5 | -12.1
COC(=O)c1ccc(C(=O)NC(=S)Nc2ccc3nc(SC)sc3c2)cc1 | / | i | / | 1.2 | 20.1
Cc1cc(C)c(C)c(S(=O)(=O)N2CCN(C)CC2)c1C | -0.78 | + | -16.7 | 0.8 | -4.7
CCSc1ncc(/C=N/Nc2ccccc2)n1C | 0.03 | i | -6.7 | 0.0 | -4.6
COc1ccc(C(=O)C(CN2CCOCC2)c2ccccc2)cc1F (centres undefined) | 0.13 | i | 71.4* | -0.8 | -10.7
CCS(=O)(=O)N1CCC(C(=O)NCc2cccnc2)CC1 | -0.22 | i | / | 0.9 | -3.8
CCSc1nnc(-c2ccccc2N)c(=O)[nH]1 | -0.4 | i | 33.3 | 0.5 | -2.9
COc1ccc(OCCn2cc(/C=N/NC(=O)c3ccncc3)c3ccccc32)cc1 | -0.47 | i | 14.3 | -0.8 | -6.9
CSc1nc(Oc2ccc(C)cc2)cc(C(F)(F)F)n1 | 0.89 | i | 6.7 | 3.6* | -4.0
COc1ccccc1NC(=S)NC(=O)c1ccc(Cn2cc(Br)cn2)cc1 | -0.06 | i | -7.1 | 0.8 | -3.1
COc1ccc(-c2c(C#N)c(C)nc3c2C(=O)c2ccccc2-3)cc1 | -0.45 | i | 89.5* | -0.5 | -10.4
Cc1nc(C(C)(C)O)n(-c2ccccc2)n1 | -0.74 | i | 17.2 | 1.7 | 92.5*[fluorescence artefact?]
CC(CN1C(C)CCCC1C)OC(=O)c1ccc(Cl)cc1Cl (centres undefined) | -0.19 | + | / | -0.7 | 3.5
COc1cc(CNc2ccc(N3CCCC3)cc2)ccc1OCc1ccccc1F | 0.64 | i | 11.1 | 0.5 | 31.8*[fluorescence artefact?]
Cn1c(NC(=O)c2ccc(S(=O)(=O)N3CCOCC3)cc2)cc(=O)n(C)c1=O | -0.01 | i | -43.3 | 0.9 | -0.7
Cc1nc(NCCc2ccccc2)c2oc3ccccc3c2n1 | -2.37 | i | 68.8* | -0.3 | -9.1
COc1ccc(/C=N/N2CCOCC2)cc1COc1ccc(Cl)cc1 | -0.05 | i | -19.2 | -0.5 | 11.7
N=c1c2c(n(Cc3ccc(Br)cc3)c3c1CCC3)CCCC2 | ? | i | 16.7 | -0.6 | -14.0
COc1cccc(/C=N/NC(=O)CCn2cnc3ccccc32)c1 | 3.74* | / | / | 0.5 | -3.1
N#Cc1cc(-c2ccccc2)nn1-c1ccccc1 | 0.18 | i | -286.4 | 1.0 | 66.4*[fluorescence artefact?]
C/C(CC(=O)Nc1ccc(Cl)cc1Cl)=N\NC(=O)c1ccncc1 | 0.86 | / | / | 3.1* | -5.0
COc1ccc(-c2nc(C)ncc2-c2csc(C)n2)c(O)c1 | -0.09 | i | -25.0 | 0.3 | 4.2
CCOC(=O)c1cc(C(C)(C)C)oc1CNC(=O)c1c(C)oc2c1CCCC2 | ? | i | -493.3 | -1.1 | -0.9
COCCN(CCOC)Cc1cc(=O)oc2cc3c(cc12)CCC3 | 3.14* | i | 8.3 | -0.1 | 3.5
O=C(Nc1ccc2nc(-c3ccc4nc[nH]c4c3)[nH]c2c1)c1cccs1 | -0.26 | i | 50.0 | 0.7 | -9.9
